# “And” between values parts separate entries of the source, which are not always exact repeats. Identical values can stand only once. Inconclusive results are not listed. A structure can be active in one record and inactive in another. The source made the active and inactive calls. The call rests on the fitted dose curve; in most records, active means well fitted curve in the direction sought with a large enough effect; inconclusive means small, poorly fitted or top-dose-only effect, or another doubt; inactive means no such curve, though single readings can be large; an effect the other way counts as inactive or inconclusive.
# What was measured:
# [1] = Viability qHTS for spleen associated tyrosine kinase inhibitor (SYKi) naive MV4-11 cells (AID 1963823); further: nearly all actives have a fitted effect of over 40% in size; further: potency means the concentration at half of the fitted maximal effect
# Outline: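 Viability of MV4-11 AML cells lacking prior SYK inhibitor exposure is scored by CellTiter-Glo luminescence following 72 hr compound incubation at 37 C, 5% CO2, seeded at 500 cells per well.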
# [2] = Quantitative highthroughput screen to assess conditional lethalithy of P12 Ichikawa cells grown in RPMI1640 with dialyzed fetal bovine serum (RPMI+ds) (AID 1963880); details: Potency: P12-Ichikawa viability; further: nearly all actives have a fitted effect of over 35% in size; further: potency means the concentration at half of the fitted maximal effect;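 on Viability: 100% = DMSO wells and 0% = empty wells on each plate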
# Outline: (§1)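 Each medium arm—HPLM with 10% dialyzed FBS, or RPMI1640 with 5 mM glucose and 10% untreated or dialyzed FBS—was screened against an 11-point, 3-fold compound titration for 48 h at 37 °C, with CellTiter-Glo luminescence as endpoint.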
# [3] = Quantitative highthroughput screen to assess conditional lethalithy of P12 Ichikawa cells grown in RPMI1640 with untreated serum (RPMI+s) (AID 1963881); details: Potency: viability; further: nearly all actives have a fitted effect of over 35% in size; further: potency means the concentration at half of the fitted maximal effect;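 on Viability: series mostly up to about 46 µM; 100% = DMSO wells and 0% = empty wells without cells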
# Outline: as §1
# [4] = Cellular viability qHTS for adrenocortical cancer (ACC) cell line SW-13 (AID 1963989); details: SW-13 ACC cells viability, CellTiter-Glo, 48 h; activity (max response): stronger effect = lower value; further: nearly all actives have a fitted effect of over 65% in size; further: potency means the concentration at half of the fitted maximal effect;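 on activity (max response): cells grown in serum-free medium with ITS supplement; on the % scale 0 is the no-effect control and ±100 the full control effect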
# Outline: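 Viability was read as CellTiter-Glo luminescence after 48 h compound treatment (up to 46 uM final) of SW-13 cells grown serum-free; titration curves were fit with a four-parameter logistic model to give IC50 and efficacy.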
# [5] = Cellular viability qHTS for adrenocortical cancer (ACC) cell line NCI-H295R (AID 1963990);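 further: 0% = DMSO only wells and -100% = full killing with cytotoxic reference compound; nearly all actives have a fitted effect of over 60% in size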
# Outline: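 CellTiter-Glo ATP luminescence, read 48 h after compound addition, measured viability of NCI-H295R adrenocortical cells grown serum-free with ITS. Final concentrations spanned up to 46 uM. Data normalized to DMSO and doxorubicin, fitted for IC50 and maximal response.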
# [6] = Quantitative highthroughput screen to assess conditional lethalithy of P12 Ichikawa cells grown in Human Plasma-Like Medium with dialyzed fetal bovine serum (HPLM+ds) (AID 1963879); details: Potency: viability; further: potency means the concentration at half of the fitted maximal effect; nearly all actives have a fitted effect of over 35% in size
# Outline: as §1
# [7] = Quantitative highthroughput screen to assess conditional lethalithy of SEM cells grown in Human Plasma-Like Medium with dialyzed fetal bovine serum (HPLM+ds) (AID 1963882); further: series mostly up to about 46 µM; nearly all actives have a fitted effect of over 35% in size
# Outline: as §1
# [8] = Quantitative highthroughput screen to assess conditional lethalithy of SEM cells grown in RPMI1640 with unreated serum (RPMI+s) (AID 1963883)
# Outline: as §1
# [9] = Quantitative highthroughput screen to assess conditional lethalithy of SEM cells grown in RPMI1640 with dialyzed fetal bovine serum (RPMI+ds) (AID 1963884)
# Outline: as §1
# [10] = Quantitative highthroughput screen to assess conditional lethalithy of NOMO1 cells grown in RPMI1640 with dialyzed fetal bovine serum (RPMI+ds) (AID 1963877);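 further: series mostly up to about 46 µM; 100% = DMSO control wells and 0% = empty wells; nearly all actives have a fitted effect of over 30% in size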
# Outline: as §1
smiles,measurement,setting,value
C[C@@H]1COCCN1c1cc(=O)n2c(n1)N(Cc1cncc(Cl)c1)[C@H](C(F)(F)F)CC2,Potency,[1],6.51 µM (active)
same,Potency,[2],9.33 µM (active)
same,Potency,[3],9.33 µM (active)
same,activity (max response),[4],2.98% (inactive)
same,Potency,[5],inactive
O=C(NCC1CN(c2ccc(N3CCOCC3=O)cc2)C(=O)O1)c1ccc(Cl)s1 (configuration not stated),Potency,[1],inactive
same,Potency,[6],2.96 µM (active)
same,Potency,[3],2.96 µM (active)
same,Potency,[7],inactive
same,Potency,[8],inactive
same,Potency,[9],inactive
same,activity (max response),[4],-21.7% (inactive) and -9.76% (inactive)
same,Potency,[5],inactive
Nc1nc(F)nc2c1ncn2[C@@H]1O[C@H](COP(=O)(O)O)[C@@H](O)[C@@H]1O,Potency,[1],8.33 µM (active)
same,activity (max response),[4],-12.7% (inactive)
CC(=O)OC[C@@H]1O[C@@H](n2ccc(=O)[nH]c2=O)[C@H](OC(C)=O)[C@H]1OC(C)=O,Potency,[1],inactive
same,Potency,[2],inactive
same,Potency,[3],inactive
same,Potency,[7],inactive
same,Potency,[9],inactive
same,activity (max response),[4],-1.19% (inactive)
same,Potency,[5],inactive
Nc1ccc(N)c([N+](=O)[O-])c1,Potency,[1],24.3 µM (active)
same,activity (max response),[4],-20.8% (inactive)
Cc1nn(C)c(COc2ccc(N3CCN(S(=O)(=O)N(C)C)CC3)cc2)c1-c1cccc2c(CCCOc3cccc4ccccc34)c(C(=O)O)n(CCN3CCOCC3)c12,Potency,[1],7.42 µM (active) and inactive
same,Potency,[10],inactive
same,activity (max response),[4],-16.3% (inactive)
same,Potency,[5],inactive
Nc1ccc(F)cc1NC(=O)c1ccc(CNC(=O)/C=C/c2cccnc2)cc1,Potency,[1],1.66 µM (active)
same,Potency,[4],11.2 µM (active)
Cc1oc(-c2ccccc2)nc1CCC(=O)c1ccc(CC2SC(=O)NC2=O)cc1 (configuration not stated),Potency,[1],inactive
same,activity (max response),[4],-12.1% (inactive)
